# Assay results from PubChem BioAssay (NCATS).
# Inconclusive results are not listed. Unmarked numbers belong to inactive results. Calls come from the whole dose curve; as a rule, active = well fitted cell-killing curve with a large enough effect; inconclusive = small, poorly fitted or top-dose-only effect; inactive = flat fitted curve, though single readings scatter.
# Assay: Cell Viability - LYMP2-025 (AID 976);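 note: cells exposed to compound for 24 h at 37 °C; plate controls were DMSO only for no effect and tetraoctylammonium bromide control for full effect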
# Conditions: LYMP2-025 lymphoblastoid cell viability; series mostly up to 92.2 µM; activity change, negative = cytotoxicity: at the top concentration
# Source text: NIH Chemical Genomics Center [NCGC]
# NIH Molecular Libraries Screening Centers Network [MLSCN]
# National Institutes of Environmental Health Sciences [NIEHS]
# National Toxicology Program [NTP]
# We have developed a 1536-well cell-based assay for quantitative high throughput screening (qHTS) against a number of cell lines to determine in vitro cytotoxicity of small molecules. This particular assay uses a human lymphoblastoid cell line (LYMP2-025) purchased from Coriell Institute for Medical Research.
# NCGC Assay Protocol Summary:
# The CellTiter-Glo luminescent cell viability assay (Promega) is a homogeneous method to measure the number of viable cells in culture. The end point readout of this assay is based on quantitation of intracellular ATP, an indicator of metabolic activity, using the luciferase reaction. Luciferase catalyzes the oxidation of beetle Luciferin to oxyluciferin and light in the presence of ATP. The luminescent signal is proportional to amount of ATP present.
# Using the CellTiter-Glo luminescent cell viability assay, the amount of cellular ATP was measured in the lymphoblastoid cell line with complete culture medium following compound treatment for 24 hours. The assay was performed in opaque white Kalypsys 1536-well plates. In the screen, tetraoctylammonium bromide was used as positive control. Library compounds were measured for their ability to cause acute toxicity in the cell line, as reflected by a decrease in intracellular ATP levels, in a concentration-dependent manner. […] AC50 values were determined from concentration-response data modeled with the standard Hill equation.
# qHTS protocol for CellTiter Glo lymphoblastoid cellular assay
# [Step] [Parameter] [Value] [Description]
# 1. Reagent; 5 uL; 2500 lymphoblastoid cells/well
# 2. Time; 5 hr; 37 C incubation
# 4. Controls; 23 nL; Tetraoctylammonium bromide 6.4pM to 92 uM
# 5. Time; 24 hr; 37 C incubation
# 6. Reagent; 5 uL; CellTiter Glo reagent
# 7. Time; 30 min; Room Temperature
# 8. Detection; Luminescence; Viewlux plate reader
# Keywords: cell viability, cytotoxicity, lymphoblastoid cell line, luminescence, NTPHTS, NTPHTS_NCGC, NIEHS, DSSTox, MLSMR, MLSCN, NIH Roadmap, qHTS, NCGC
row,SMILES,"activity change, negative = cytotoxicity"
1,Nc1ccc2c(c1)C(=O)c1ccccc1C2=O,-22.2%
2,O=C(O)/C=C/c1ccc(/C=C/C(=O)O)cc1,-4.78%
3,CC(=O)OC1CC(C)OC(C)O1 (stereo not given),-6.19%
4,Clc1nc2ccccc2nc1Cl,-14.3%
5,O=C1c2ccccc2C(=O)C1(O)O,-15.9%
6,CCCCNCC,-9.32%
7,CCN(CC)c1ccc(N)cc1,-22.1%
8,c1ccc(SCCSc2ccccc2)cc1,-8.96%
9,CC(/C=C/C=C(C)/C=C/C(=O)O)=C\C=C\C=C(C)\C=C\C=C(C)\C=C\C(=O)O,-16.4%
10,CCCCC(CC)COCCCN (stereo not given),-12.4%
11,O=C1OC(=O)c2ccccc21,-19.7%
12,O=CC(=O)c1ccccc1,-14.6%
13,c1c[nH]cn1,7.58%
14,O=[N+]([O-])c1cc(N(CCO)CCO)ccc1NCCO,-26.8%
15,CCc1ccc(C(c2ccc(CC)cc2)C(Cl)Cl)cc1,-6.4%
16,CC(=O)OC(C(=O)c1ccccc1)c1ccccc1 (stereo not given),-11.9%
17,S=C(NC1CCCCC1)NC1CCCCC1,-10.8%
18,COc1cc(-c2ccc(N=C=O)c(OC)c2)ccc1N=C=O,-10.4%
19,Nc1ccccc1O,-0.706%
20,Nc1cc(C(=O)O)c(O)c(S(=O)(=O)O)c1,-1.41%

row,SMILES,"activity change, negative = cytotoxicity"
1,O=[N+]([O-])c1cc(Cl)c(Cl)c(Cl)c1Cl,-29.8%
2,C=CC(C)(O)CCCC(C)CCCC(C)CCCC(C)C (stereo not given),-4.65%
3,Cc1ccc(O)c(N)c1,-5.98%
4,C[Si](C)(C)Cl,-7.22%
5,OCC(CBr)(CBr)CBr,-14.9%
6,C1CCCNCC1,-1.83%
7,CC(C)COC(=O)COc1cc(Cl)c(Cl)cc1Cl,-0.839%
8,O=C(O)c1cc(N=Nc2ccc([N+](=O)[O-])cc2)ccc1O,-19.2%
9,O=C(Cl)c1ccc([N+](=O)[O-])cc1,-5.21%
10,Cc1c2ccccc2c(C)c2c1ccc1ccccc12,-13.5%
11,CCCCCCN,-16.1%
12,COc1ccc(C(=O)Nc2ccccc2)cc1[N+](=O)[O-],-15.7%
13,CC(=O)CC(=O)Nc1ccccc1,-19.5%
14,O=C(OCc1ccccc1)c1ccccc1O,-4.57%
15,CC(=O)c1ccc(Cl)c(Cl)c1Cl,-3.71%
16,Oc1c(Cl)cc(Cl)c(Cl)c1Cl,-13.6%
17,NC(=O)Nc1nc2ccccc2[nH]1,-0.526%
18,CCCCC(CC)COP(=O)(OCC(CC)CCCC)OCC(CC)CCCC (stereo not given),-11.4%
19,CC(=O)Nc1cccc(C)c1,-2.4%
20,CCOc1ccc2nc(N)sc2c1,-8.78%
